# Source: the supplement of paper PMC11417369
# Over roughly 25,000 sequences, “ln(normalized median fluorescence intensity)” has its median near 9.3; the highest 2% begin near 10. This is one part of a sample in which the highest values are shown more often than they occur.
# Test system: PF3D7_0420300 AP2 domain 1 (GST-tagged)
# Test: gcPBM binding intensity (ln(normalized median fluorescence intensity)); higher = stronger DNA binding
# Method in brief: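 GST-tagged P. falciparum DNA-binding domains, expressed in E. coli (about 25 μg on average), were applied for 1 h to an Agilent 4 × 180k array of primer-extended double-stranded 36-bp intergenic genomic probes plus negative controls. The binding buffer was 1× PBS with 1% milk, 0.2 mg/ml BSA, 0.5% salmon testes DNA and 0.03% Triton X-100. Bound protein was detected with Alexa488 anti-GST antibody and scanned at 488 nm. Binding intensity is the highest Masliner-normalised natural-log median intensity across replicate spots of either probe orientation.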
row,Sequence,gcPBM binding intensity (ln)
1,AATACATACATACATACATGCATATATATATATATA [TGCATGCA_site462],9.42
2,CATATATATAAATACACACACACACCCCTTATAATT [CACACA_site4064],10.2
3,TATAAATAAATTTATACACACACACCCATATATATA [CACACA_site8183],10
4,AAAAAAAACAGACACACACACATACACATACATACA [CACACA_site2857],10.2
5,AAAAAAAAAAAAAGTACACACTTTTGCGTACAAGTA [CACACA_site5672],9.32
6,CACAAAAAAAATTATACACACACACCCATATATATA [CACACA_site8255],9.99
7,AAAGAAGGTAAACACACACACACACCGACAAAAAAA [CACACA_site9255],10.3
8,AAAAAAAAAAAATATACACACACACCGACACATAAA [CACACA_site9270],10.1
9,CCCACAGACGGACACACACACATATATATATATATA [CACACA_site4351],9.81
10,AAAAAAAAAAAACACACACACACACTAATACATACA [CACACA_site8135],10.1
11,AAAAAAAAATTGTGTACACATAATTATATCATATGT [CACACA_site4500],9.3
12,AAAAATTTGGCATACACACACACACCCACACCCACA [CACACA_site587],10.2
13,TACTTACCAAAATACACACACACACCCAATATATAA [CACACA_site1871],10.1
14,AATATAGATACATATACACACACACCCATACATATA [CACACA_site9137],10.1
15,GATAAAATAAAAGTGGGTACTTAAATATATATATAA [XGTACX_site8457],9.28
16,ATTTGGCATGGACACACACACACACCGACAGACATA [CACACA_site4491],10.2
17,AAAAAAAAAAAAAAAACACACAGAAATATATATATA [CACACA_site4611],9.55
18,AATATAAATGTGATTACACACAACAGATTTAAATGG [CACACA_site4802],9.53
19,TTGGTTATACAACACATGCACACGTAAATAAATATT [CACACA_site3841],9.38
20,TAAATACAGACATACACACATACACCCACATATATA [CACACA_site547],9.95
21,AAAAAAATTCTGACTTGTACATATAAAATTTACAAA [XGTACX_site4408],8.78
22,AGTATACTCGGACACACACACACATATATATATATA [CACACA_site5031],10.2
23,AATACATACAGACACACACACACATATAAATAAATA [CACACA_site7642],10.2

row,Sequence,gcPBM binding intensity (ln)
1,CACAAATATATACATACACACATATATACACATATA [CACACA_site8024],9.86
2,AAGCATACATCAAGCACACACACACCCACACCCACA [CACACA_site372],10.1
3,TTAATAAGAGAGCAATAGGTGGACTGTTTCTTTTAT [CACACA_negctrl_site1239],9.22
4,TCATAGTATAGACACACACACACACGCATATAAATA [CACACA_site6915],10.2
5,AACATTTTAAATTATACACACATTTTGAATATATAT [CACACA_site3470],9.54
6,CATACATACAGACACACACACATATAAATACATACA [CACACA_site6533],10
7,GAATAAAAAATTGGCACACATAAATATATGGATATA [CACACA_site3047],9.46
8,CACCCACACCAACACACACACATATATATATATATA [CACACA_site362],10.1
9,AAAGGAGGGAATTTTTCTAGGTGTGGAGTGCTACTC [XGTACX_negctrl_site63],9.44
10,ATAAATAAATAAAAGCGTACATATATATAAAATATA [XGTACX_site8107],9.39
11,TTATTATAAATGTTTTGTACGTACATCCGAAAATAA [XGTACX_site2175],9.05
12,TATTAAACGAAACACACACACACACCCATATATAAA [CACACA_site759],10.2
13,AAAAAAAAAAGACACACACACAAAATAAACAAACAA [CACACA_site7308],10.3
14,AAGCATACATCAAGCACACACACACCCACAGAGACA [CACACA_site4362],9.89
15,TGATCAATGGATTTAACACACAAAAAAAAAAAAAAA [CACACA_site3845],9.11
16,TACATACATACATACATACACACATATATATATATA [CACACA_site1996],9.45
17,TGTTTCTTATTTTTTTCACACACTAAACATTTCAAA [CACACA_site2218],9.62
18,TAACAAAATGTAAATAAACACACATATATATATATA [CACACA_site8352],9.37
19,AAAAAAAAAAAACACACACACACACCCAAATATATA [CACACA_site150],10.1
20,AATGGAAAAATAGGCACACACACATATATACATATA [CACACA_site1298],10.2
21,AGTGTATTAAATTTTGAACACACAAAATAAAACATA [CACACA_site8483],9.43
22,TATAAATAAAGCAGTACACACATTTATTTTAGATAC [CACACA_site7566],9.61
23,ATAATTACAAAATAAACACACATATAGATTTATATG [CACACA_site6343],9.6

row,Sequence,gcPBM binding intensity (ln)
1,AAACCTACATAACATACACACGCATATATATAATTT [CACACA_site8923],9.69
2,AGCTCTTGTCATTTTGCACACACACCGGTATAGGTT [CACACA_site5654],10.1
3,ATATAAATAAACAGGTGTACTATAATGTTCATAGTA [XGTACX_site1553],9.47
4,TAAACAGACATATAAACACACATACATACATACATA [CACACA_site7215],9.56
5,CTCTTGTCATTTTGCACACACACATGTATAGGTTAT [CACACA_site3057],10.2
6,AATAAAAAGTAATAATAACGTATAATTTATTATACT [TGCATGCA_negctrl_site414],9.14
7,CATATACATACACATACACACATACACCCATACACA [CACACA_site8514],9.77
8,TATAATCCATAAGAAGCACACACATATATATATATT [CACACA_site8394],9.76
9,TTTATCCTTCTTTTGAGTACTCAAAGAGACCTATAA [XGTACX_site8050],8.83
10,AAGAAAATTGTCTGAAGTACAAAACATTAATAATAT [XGTACX_site4864],9.27
11,AATAAAAACAAACAAAAAAACAAATAAATAAATAAA [CACACA_negctrl_site483],9.65
12,TTGTGTTTTATTATTTTATTATTACTATTATAATGT [GTGCAC_negctrl_site484],9.62
13,TGATTCATTGATAAGGGTACATTTATAATTATGATA [XGTACX_site6319],9.02
14,TATATACATAAAATTTGTACATATATATATATATAT [XGTACX_site3214],9.28
15,AAAATACATGGACACACACACACACCGATATATATA [CACACA_site5885],10.3
16,TTTTCTTTCTTGTTTCGTATATTATAAAAAAAAAAG [CACACA_negctrl_site854],8.96
17,ATAAAAAGGAAACACACACACACACCCATATATATA [CACACA_site904],10.2
18,TATATACGCATGCGCACACACAAGTGGGAAATTTGG [CACACA_site1785],9.52
19,TAAAGAAATAAATACATACACACATATATATATATA [CACACA_site3363],9.46
20,AAAATTTTCTTTTTATGTACACATAATTTTACCGGA [XGTACX_site5276],9.18
21,AAATTAAAAAAAAATAAATAAAAAAAAAAAAAAAAT [CACACA_negctrl_site1611],9.35
22,ATATATATATATGTATGTACATATTTTTTTTAACAC [XGTACX_site8475],9.24
23,AGAAAGATGCAAGAAACATGCAAAAAAAAAATTTCT [TGCATGCA_site725],9.15

row,Sequence,gcPBM binding intensity (ln)
1,ATATATATATATCACGCACACACGAATTTTAAATAT [CACACA_site3131],9.65
2,CCATAAAAAGGATACACACACACACCGACATATATA [CACACA_site4653],10.2
3,AAAATACAGAAACACACACACACACCCATATATATA [CACACA_site3559],10.3
4,ATTAAATACATTAACACACACACAAATAAATACATA [CACACA_site5583],10.3
5,AAGAGAAAAATATATACACACACATAAATATATACA [CACACA_site8573],9.96
6,ATACAACAGATATATACACACATATAACAATAATAA [CACACA_site7560],9.93
7,CACAGACACGGACACACACACACACCCAGACACATA [CACACA_site4357],10.2
8,AATACAATATAGTGAAAAATAATTAAATACAATAAG [XGTACX_negctrl_site161],9.6
9,TAATAATTATTGCACGCACACAAAAACCTATAGATT [CACACA_site2931],9.45
10,AGCAAAAATTAAATAAATAAATATATATATATATAT [TGCATGCA_negctrl_site449],9.12
11,AATATGAACAGACACACACACACAAAAAAAAAAAAA [CACACA_site2012],10
12,AAAATGAATATAATGACGCACACTTAAAATTGTTAA [CACACA_site2509],9.29
13,TTTTTTATTTTTTACATATTTAGCTCATATTTATAT [GTGCAC_negctrl_site491],9.44
14,CCCCATATAATGAACACACACACTCCTCATAATTAA [CACACA_site628],10.2
15,CATATAAAAATGTGCACACACACACCGATATATATT [CACACA_site4940],10.1
16,AACACATACAAACACACACACAAAAAAAAAAAAAAA [CACACA_site393],9.78
17,AATATGTAGTAATCAAGTACTAATGTCTTAATTCGG [XGTACX_site308],9.27
18,CACAAAAATAAACACACACACATATATATATATATA [CACACA_site4704],9.75
19,TATGTGAATATAATCACACACAATACGGAAAGAGAC [CACACA_site7311],10.2
20,AAAAAAAAAAATTACACACATACATATAATAATAAT [CACACA_site2193],9.85
21,ATAAATAAAAACACAAAACAAAACAAAACAAAACAA [CACACA_negctrl_site1257],9.41
22,CAAGAAAAGAAACACACACACATATATATATATATA [CACACA_site3881],9.87
23,AAACATATAAACATATGTACATATAAACATATATAC [XGTACX_site5026],9.42
